“And” between values parts separate entries of the source, which are not always exact repeats. Identical values can stand only once. Records with an inconclusive call do not appear. The source holds several records for some structures; these can differ, active in one and inactive in another. The source made the active and inactive calls. The calls were made as follows: active = hit-call score of the fitted dose curve at least 0.9, where 1 is the maximum; inconclusive = response in the unintended direction; inactive = score below 0.9.
How the values were obtained:
[1] = molecular target: rat Adrenergic, Alpha 1, Non-selective Receptor (Adra1), Adra1a (gene 29412) (UniProt P43140); test: NVS_GPCR_rAdra1_NonSelective: NovaScreen (NVS) G Protein-Coupled Receptor Assay for rat Adrenergic, Alpha 1, Non-selective Receptor (Adra1) (AID 2283289)
Outline: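 Chemicals first screened in duplicate at 25 uM, then actives tested in concentration series up to 50 uM. Binding measured as displacement of radioligand from rat forebrain membrane receptors, 1 h, filtration with scintillation readout; DMSO baseline.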

[2] = molecular target: human Opioid Receptor Mu (Opiate Mu), OPRM1 (gene 4988) (UniProt P35372); test: NVS_GPCR_hOpiate_mu: NovaScreen (NVS) G Protein-Coupled Receptor Assay for human Opioid Receptor Mu (Opiate Mu) (AID 2283290);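 also: hits lower bound tracer signal versus DMSO meaning displacement of the ligand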
Outline: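 Radioligand displacement binding on membranes from CHO cells expressing the receptor, 2.5 h after dosing, filter-based scintillation counting; loss of signal vs DMSO baseline. Screened in duplicate at 25 uM, actives then run in concentration series.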

[3] = molecular target: guinea pig Serotonin, 5-Hydroxytryptamine Receptor 4 (5HT4), HTR4 (gene 100135548) (UniProt O70528); test: NVS_GPCR_g5HT4: NovaScreen (NVS) G Protein-Coupled Receptor Assay for guinea pig Serotonin, 5-Hydroxytryptamine Receptor 4 (5HT4) (AID 2283294)
Outline: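 Compounds first screened in duplicate at 25 uM, actives followed up in concentration series. Binding measured as displacement of specific radioligand from guinea pig striatal membranes, 1 h, filter-based scintillation read-out versus DMSO baseline.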

[4] = molecular target: rat Neurokinin-1 Receptor (NK1), Tacr1 (gene 24807) (UniProt P14600); test: NVS_GPCR_rNK1: NovaScreen (NVS) G Protein-Coupled Receptor Assay for rat Neurokinin-1 Receptor (NK1) (AID 2283309)
Outline: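 Competitive radioligand binding to NK1 in rat submaxillary membranes, 1 h incubation, filtration and scintillation read-out. Compounds first screened at 25 uM in duplicate, then concentration-response for actives; signal loss relative to DMSO.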

[5] = molecular target: human Orphanin, Opioid Related Nociceptin Receptor 1 (ORL1), OPRL1 (gene 4987) (UniProt P41146); test: NVS_GPCR_hORL1: NovaScreen (NVS) G Protein-Coupled Receptor Assay for human Orphanin, Opioid Related Nociceptin Receptor 1 (ORL1) (AID 2283283)
Outline: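 Cell-free binding using HEK293-derived receptor protein: radioligand displacement measured by filter scintillation 1 hour after dosing. Primary testing at 25 uM in duplicate, followed by singleton concentration series up to 50 uM; DMSO served as negative control.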

Adra2b (gene 24174) = Adra2b (gene 24174) (UniProt P19328); test: NVS_GPCR_rmAdra2B: NovaScreen (NVS) G Protein-Coupled Receptor Assay for hybird cells Adrenergic, Alpha 2B Receptor (Adra2B) (AID 2283306)
Outline: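 Compounds screened first at 25 uM in duplicate, with actives followed up in concentration-response; specific radioligand displacement from hybrid neuroglioma/blastoma cell membrane preparations measured by filter scintillation counting after 1 h, normalized to DMSO.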

[6] = molecular target: human Thromboxane A2 Receptor (TXA2), TBXA2R (gene 6915) (UniProt P21731); test: NVS_GPCR_hTXA2: NovaScreen (NVS) G Protein-Coupled Receptor Assay for human Thromboxane A2 Receptor (TXA2) (AID 2283282);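 also: actives reduce bound radioligand signal relative to DMSO baseline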
Outline: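 Cell-free radioligand binding on membrane protein from human platelets; radioligand displacement read by filter-based scintillation counting after 1 h. Primary screen in duplicate at 25 uM, actives then run in concentration series; loss of signal versus DMSO.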

[7] = molecular target: human Vasopressin 1A Receptor (V1A), AVPR1A (gene 552) (UniProt P37288); test: NVS_GPCR_hV1A: NovaScreen (NVS) G Protein-Coupled Receptor Assay for human Vasopressin 1A Receptor (V1A) (AID 2283284)
Outline: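 Single-concentration duplicate screen at 25 uM, with concentration-response follow-up (top 50 uM) for actives. The assay measured displacement of a radioligand from human platelet-derived receptor after 1.5 h, detected by filtration and scintillation counting.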

[8] = molecular target: rat Serotonin, 5-Hydroxytryptamine Receptor 1 (5HT1), Non-Selective Binding, Htr1a (gene 24473) (UniProt P19327); test: NVS_GPCR_r5HT1_NonSelective: NovaScreen (NVS) G Protein-Coupled Receptor Assay for rat Serotonin, 5-Hydroxytryptamine Receptor 1 (5HT1), Non-Selective Binding (AID 2283286)
Outline: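 Binding of a radioligand to rat cortex membranes is read by filtration and scintillation counting after 1 h. Compounds were screened at 25 uM in duplicate. Actives were then titrated to a top of 50 uM. DMSO is the baseline.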

[9] = system: rabbit Platelet Activating Factor Receptor (PAF), gene 100354046; test: NVS_GPCR_rabPAF: NovaScreen (NVS) G Protein-Coupled Receptor Assay for rabbit Platelet Activating Factor Receptor (PAF) (AID 2283287)
Outline: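 Rabbit platelet membrane preparation; radioligand displacement read by filter-based scintillation counting 1 h after dosing, loss of signal versus DMSO. Primary screen in duplicate at 25 uM, actives followed up in concentration series.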

[10] = molecular target: guinea pig Bradykinin Receptor B2 (BK2), BDKRB2 (gene 100135486) (UniProt O70526); test: NVS_GPCR_gBK2: NovaScreen (NVS) G Protein-Coupled Receptor Assay for guinea pig Bradykinin Receptor B2 (BK2) (AID 2283292)
Outline: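 Guinea pig ileum membrane preparation incubated 1 h with radioligand and test chemical; bound counts measured after filtration. Primary duplicate screening at 25 uM, then singleton concentration series with a 50 uM top dose; DMSO as baseline.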

[11] = molecular target: rat Adrenergic Receptor, Alpha 2 (Adra2), Non-selective Binding, Adra2a (gene 25083) (UniProt P22909); test: NVS_GPCR_rAdra2_NonSelective: NovaScreen (NVS) G Protein-Coupled Receptor Assay for rat Adrenergic Receptor, Alpha 2 (Adra2), Non-selective Binding (AID 2283299)
Outline: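 Filter-based scintillation counting of radioligand binding to rat cortical membrane receptors, measured 1.25 hours post-dosing; loss of signal versus DMSO indicates displacement. Initial single-concentration duplicate at 25 uM, then concentration series.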

[12] = molecular target: rat Gamma-Aminobutyric Acid Type B Receptor (GABBR), Gabbr1 (gene 81657) (UniProt Q9Z0U4); test: NVS_GPCR_rGABBR: NovaScreen (NVS) G Protein-Coupled Receptor Assay for rat Gamma-Aminobutyric Acid Type B Receptor (GABBR) (AID 2283301)
Outline: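 Rat cortical membrane preparation, competitive radioligand binding for 1 h with filtration and scintillation readout. Actives from duplicate single-point 25 uM screening proceeded to concentration series with 50 uM top concentration.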

[13] = system: 5-hydroxytryptamine receptor 2C (pig); test: NVS_GPCR_p5HT2C: NovaScreen (NVS) G Protein-Coupled Receptor Assay for pig Serotonin, 5-Hydroxytryptamine Receptor 2C (5HT2C) (AID 2283288)
Outline: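 Radioligand displacement on membranes from pig choroid plexus, detected by filter scintillation counting after 1 h. Tested first at a single 25 uM in duplicate, then in concentration-response for actives; DMSO served as baseline.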

[14] = molecular target: Metabotropic glutamate receptor 1 (Rattus norvegicus) (UniProt P23385); test: NVS_GPCR_rmMGluR1: NovaScreen (NVS) G Protein-Coupled Receptor Assay for rat Glutamate Metabotropic Receptor 1 (MGluR1) (AID 2283305)
Outline: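 Binding to native receptor from rat cerebellum extract, measured as displacement of a radioligand (scintillation counting, filter separation) after 1 hour. Compounds tested at 25 uM in duplicate, then titrated to a 50 uM maximum.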

[15] = molecular target: mouse Cholecystokinin, CCK2 Receptor (CCKB), Cckbr (gene 12426) (UniProt P56481); test: NVS_GPCR_mCKKBCentral: NovaScreen (NVS) G Protein-Coupled Receptor Assay for mouse Cholecystokinin, CCK2 Receptor (CCKB) (AID 2283293)
Outline: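 Mouse forebrain membrane preparation incubated 2 h with chemical and radioligand; bound radioactivity counted after filtration. Single-concentration duplicate screen at 25 uM, then concentration series to 50 uM max for hits, DMSO as baseline.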

[16] = molecular target: rat Adrenergic Receptor, Beta (Adrb), Non-selective Binding, Adrb1 (gene 24925) (UniProt P18090); test: NVS_GPCR_rAdrb_NonSelective: NovaScreen (NVS) G Protein-Coupled Receptor Assay for rat Adrenergic Receptor, Beta (Adrb), Non-selective Binding (AID 2283298)
Outline: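 Rat cortical membranes incubated 1 h with beta-adrenergic radioligand and test chemical; bound ligand measured by filtration and scintillation counting. Screen at 25 uM duplicate, then concentration series with 50 uM maximum; loss of signal versus DMSO.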

[17] = molecular target: rat Adrenergic, Alpha 1A Receptor (Adra1A), Adra1a (gene 29412) (UniProt P43140); test: NVS_GPCR_rAdra1A: NovaScreen (NVS) G Protein-Coupled Receptor Assay for rat Adrenergic, Alpha 1A Receptor (Adra1A) (AID 2283296)
Outline: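 Filter radiodetection after 1 h competitive binding on CEC-pretreated rat cortical membranes. Duplicate single-point screening at 25 uM; active chemicals retested across concentration series.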

[18] = molecular target: rat Histamine Receptor (H3), Hrh3 (gene 85268) (UniProt Q9QYN8); test: NVS_GPCR_rH3: NovaScreen (NVS) G Protein-Coupled Receptor Assay for rat Histamine Receptor (H3) (AID 2283303)
Outline: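 Filter-binding radioligand competition on rat forebrain membranes, 1 h incubation; compounds screened at 25 µM in duplicate and followed in concentration series to 50 µM, loss of bound signal vs DMSO.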

[19] = molecular target: human Purinergic Receptor P2Y, P2RY1 (gene 5028) (UniProt P47900); test: NVS_GPCR_hPY2: NovaScreen (NVS) G Protein-Coupled Receptor Assay for human Purinergic Receptor P2Y (AID 2283281)
Outline: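 Filtration scintillation readout of radioligand displacement on U937 extract, measured 1 h post-dosing. Single 25 uM duplicate screen, then singleton concentration series to 50 uM for chemicals passing threshold; DMSO as baseline.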

Adra2b (gene 24174), sequence (P19328 whole entry, looked up): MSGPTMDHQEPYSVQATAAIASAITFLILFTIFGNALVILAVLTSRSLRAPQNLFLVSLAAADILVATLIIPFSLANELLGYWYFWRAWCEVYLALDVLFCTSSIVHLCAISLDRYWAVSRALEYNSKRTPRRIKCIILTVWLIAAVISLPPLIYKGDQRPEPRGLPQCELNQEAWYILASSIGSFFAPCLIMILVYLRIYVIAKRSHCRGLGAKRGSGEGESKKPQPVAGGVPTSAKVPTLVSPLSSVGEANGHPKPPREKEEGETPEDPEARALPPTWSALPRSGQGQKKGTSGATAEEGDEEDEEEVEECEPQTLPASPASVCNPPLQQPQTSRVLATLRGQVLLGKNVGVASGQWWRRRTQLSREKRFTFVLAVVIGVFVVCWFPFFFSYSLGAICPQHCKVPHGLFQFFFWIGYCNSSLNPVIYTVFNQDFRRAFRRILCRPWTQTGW
guinea pig Serotonin, 5-Hydroxytryptamine Receptor 4 (5HT4), HTR4 (gene 100135548), sequence (O70528 whole entry, looked up): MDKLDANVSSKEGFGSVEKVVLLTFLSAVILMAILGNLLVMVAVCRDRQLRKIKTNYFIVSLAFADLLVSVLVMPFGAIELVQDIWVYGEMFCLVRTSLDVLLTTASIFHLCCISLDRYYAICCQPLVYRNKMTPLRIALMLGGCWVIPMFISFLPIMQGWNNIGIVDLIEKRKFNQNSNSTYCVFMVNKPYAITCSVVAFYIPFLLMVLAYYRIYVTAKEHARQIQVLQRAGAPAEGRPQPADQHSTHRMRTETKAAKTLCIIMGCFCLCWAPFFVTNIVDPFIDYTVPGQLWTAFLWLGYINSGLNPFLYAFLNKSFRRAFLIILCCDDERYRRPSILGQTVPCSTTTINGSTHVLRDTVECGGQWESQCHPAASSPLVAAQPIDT
mouse Cholecystokinin, CCK2 Receptor (CCKB), Cckbr (gene 12426), sequence (P56481 whole entry, looked up): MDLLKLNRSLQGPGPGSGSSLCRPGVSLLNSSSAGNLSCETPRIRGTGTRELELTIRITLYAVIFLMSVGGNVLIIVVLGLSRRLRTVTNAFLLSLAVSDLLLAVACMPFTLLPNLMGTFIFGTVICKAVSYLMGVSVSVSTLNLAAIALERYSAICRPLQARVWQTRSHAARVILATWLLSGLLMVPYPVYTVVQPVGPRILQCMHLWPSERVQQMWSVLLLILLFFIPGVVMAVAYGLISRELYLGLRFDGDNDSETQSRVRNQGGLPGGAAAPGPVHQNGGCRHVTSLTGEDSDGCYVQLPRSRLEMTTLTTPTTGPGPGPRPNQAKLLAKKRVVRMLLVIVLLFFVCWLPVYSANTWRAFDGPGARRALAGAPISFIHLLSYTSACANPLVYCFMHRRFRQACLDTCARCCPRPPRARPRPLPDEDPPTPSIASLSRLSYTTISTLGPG
rat Adrenergic, Alpha 1, Non-selective Receptor (Adra1), Adra1a (gene 29412), sequence (P43140 whole entry, looked up): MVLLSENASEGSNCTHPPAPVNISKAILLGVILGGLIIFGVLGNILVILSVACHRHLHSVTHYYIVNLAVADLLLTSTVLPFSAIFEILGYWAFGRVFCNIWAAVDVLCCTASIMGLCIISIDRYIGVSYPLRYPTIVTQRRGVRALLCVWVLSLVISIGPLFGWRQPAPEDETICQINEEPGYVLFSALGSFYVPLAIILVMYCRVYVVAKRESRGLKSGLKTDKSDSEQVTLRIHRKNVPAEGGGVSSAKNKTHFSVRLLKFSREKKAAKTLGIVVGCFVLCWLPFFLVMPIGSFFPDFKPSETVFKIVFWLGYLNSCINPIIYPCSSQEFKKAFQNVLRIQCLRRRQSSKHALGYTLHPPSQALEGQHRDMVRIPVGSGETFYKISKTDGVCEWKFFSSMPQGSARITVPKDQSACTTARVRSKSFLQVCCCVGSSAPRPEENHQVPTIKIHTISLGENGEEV
rat Adrenergic Receptor, Alpha 2 (Adra2), Non-selective Binding, Adra2a (gene 25083), sequence (P22909 whole entry, looked up): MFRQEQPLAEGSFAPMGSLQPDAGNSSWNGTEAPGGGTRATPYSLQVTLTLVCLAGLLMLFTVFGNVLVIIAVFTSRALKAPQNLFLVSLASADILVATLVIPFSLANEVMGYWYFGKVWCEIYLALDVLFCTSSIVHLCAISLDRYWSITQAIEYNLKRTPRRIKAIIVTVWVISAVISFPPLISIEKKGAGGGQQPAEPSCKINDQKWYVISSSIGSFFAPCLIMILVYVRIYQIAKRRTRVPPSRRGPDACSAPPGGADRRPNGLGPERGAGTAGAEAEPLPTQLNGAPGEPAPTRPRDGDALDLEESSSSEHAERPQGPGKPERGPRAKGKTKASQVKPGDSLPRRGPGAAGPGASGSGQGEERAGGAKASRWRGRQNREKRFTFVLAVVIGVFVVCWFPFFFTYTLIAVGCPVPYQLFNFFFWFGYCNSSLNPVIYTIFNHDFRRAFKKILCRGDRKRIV
human Opioid Receptor Mu (Opiate Mu), OPRM1 (gene 4988), sequence (P35372 whole entry, looked up): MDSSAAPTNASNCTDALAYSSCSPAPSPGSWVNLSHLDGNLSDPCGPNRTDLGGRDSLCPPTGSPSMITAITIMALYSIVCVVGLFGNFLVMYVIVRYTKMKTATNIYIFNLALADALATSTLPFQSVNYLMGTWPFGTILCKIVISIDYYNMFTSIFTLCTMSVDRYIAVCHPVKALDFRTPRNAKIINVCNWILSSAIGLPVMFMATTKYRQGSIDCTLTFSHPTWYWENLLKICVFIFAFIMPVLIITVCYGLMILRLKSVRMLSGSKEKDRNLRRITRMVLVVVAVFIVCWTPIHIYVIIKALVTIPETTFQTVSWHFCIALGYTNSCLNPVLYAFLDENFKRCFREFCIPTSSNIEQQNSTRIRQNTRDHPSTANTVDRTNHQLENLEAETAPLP
human Thromboxane A2 Receptor (TXA2), TBXA2R (gene 6915), sequence (P21731 whole entry, looked up): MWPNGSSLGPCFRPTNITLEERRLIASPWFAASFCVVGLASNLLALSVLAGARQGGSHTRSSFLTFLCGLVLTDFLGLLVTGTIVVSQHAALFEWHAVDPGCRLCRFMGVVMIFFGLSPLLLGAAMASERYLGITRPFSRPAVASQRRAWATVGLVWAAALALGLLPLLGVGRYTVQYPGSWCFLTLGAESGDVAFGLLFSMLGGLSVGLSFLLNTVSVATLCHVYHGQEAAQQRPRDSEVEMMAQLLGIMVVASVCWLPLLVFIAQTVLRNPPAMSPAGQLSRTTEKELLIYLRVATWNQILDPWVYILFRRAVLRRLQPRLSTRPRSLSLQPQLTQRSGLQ
guinea pig Bradykinin Receptor B2 (BK2), BDKRB2 (gene 100135486), sequence (O70526 whole entry, looked up): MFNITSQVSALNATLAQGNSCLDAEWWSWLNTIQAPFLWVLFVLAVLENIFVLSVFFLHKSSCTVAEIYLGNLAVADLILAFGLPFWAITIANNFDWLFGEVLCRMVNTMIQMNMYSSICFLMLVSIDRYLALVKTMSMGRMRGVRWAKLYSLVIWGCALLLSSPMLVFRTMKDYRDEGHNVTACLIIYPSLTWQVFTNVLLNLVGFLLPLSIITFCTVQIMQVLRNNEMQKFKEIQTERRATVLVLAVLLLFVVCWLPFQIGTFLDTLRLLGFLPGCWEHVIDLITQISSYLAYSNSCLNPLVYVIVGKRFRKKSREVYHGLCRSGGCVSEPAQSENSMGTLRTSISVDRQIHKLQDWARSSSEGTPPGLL
human Vasopressin 1A Receptor (V1A), AVPR1A (gene 552), sequence (P37288 whole entry, looked up): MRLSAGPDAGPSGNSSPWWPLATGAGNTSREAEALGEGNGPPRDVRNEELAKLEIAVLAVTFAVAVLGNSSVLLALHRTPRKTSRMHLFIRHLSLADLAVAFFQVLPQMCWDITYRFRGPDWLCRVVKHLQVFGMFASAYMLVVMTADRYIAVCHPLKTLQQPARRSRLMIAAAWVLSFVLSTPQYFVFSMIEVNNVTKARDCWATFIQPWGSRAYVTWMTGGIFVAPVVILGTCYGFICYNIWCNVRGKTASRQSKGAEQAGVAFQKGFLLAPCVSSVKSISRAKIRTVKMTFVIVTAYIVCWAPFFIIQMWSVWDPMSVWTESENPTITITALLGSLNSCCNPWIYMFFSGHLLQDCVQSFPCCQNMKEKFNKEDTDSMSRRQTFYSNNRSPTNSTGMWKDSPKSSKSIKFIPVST
rat Neurokinin-1 Receptor (NK1), Tacr1 (gene 24807), sequence (P14600 whole entry, looked up): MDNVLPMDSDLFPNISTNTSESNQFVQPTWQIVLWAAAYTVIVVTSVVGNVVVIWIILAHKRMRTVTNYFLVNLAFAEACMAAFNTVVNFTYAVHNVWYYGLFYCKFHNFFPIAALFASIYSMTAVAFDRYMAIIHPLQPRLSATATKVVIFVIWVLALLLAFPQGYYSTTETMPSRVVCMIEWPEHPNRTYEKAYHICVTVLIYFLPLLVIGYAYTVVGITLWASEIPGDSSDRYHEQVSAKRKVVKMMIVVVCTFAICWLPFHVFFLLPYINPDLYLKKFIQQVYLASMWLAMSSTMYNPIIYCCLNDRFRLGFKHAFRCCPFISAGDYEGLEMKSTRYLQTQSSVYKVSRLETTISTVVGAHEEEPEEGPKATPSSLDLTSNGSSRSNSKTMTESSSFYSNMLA
rat Serotonin, 5-Hydroxytryptamine Receptor 1 (5HT1), Non-Selective Binding, Htr1a (gene 24473), sequence (P19327 whole entry, looked up): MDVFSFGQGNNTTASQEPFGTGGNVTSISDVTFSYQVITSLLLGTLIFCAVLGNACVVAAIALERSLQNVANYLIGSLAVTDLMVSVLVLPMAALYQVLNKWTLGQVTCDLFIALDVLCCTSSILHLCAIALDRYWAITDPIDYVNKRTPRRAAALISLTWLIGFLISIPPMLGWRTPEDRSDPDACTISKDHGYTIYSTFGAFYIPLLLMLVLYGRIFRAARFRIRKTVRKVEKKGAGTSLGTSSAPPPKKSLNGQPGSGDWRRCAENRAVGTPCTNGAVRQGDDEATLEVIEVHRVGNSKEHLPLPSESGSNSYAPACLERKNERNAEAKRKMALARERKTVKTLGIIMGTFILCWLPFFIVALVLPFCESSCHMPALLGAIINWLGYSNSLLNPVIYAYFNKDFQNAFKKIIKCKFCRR

Compound: Oc1ccc(C(c2ccc(O)cc2)C(Cl)(Cl)Cl)cc1
- outcome [1]: inactive
- AC50 [2]: 3.58 µM (active)
- AC50 [3]: 2.7 µM (active)
- AC50 [4]: 39.4 µM (active)

Compound: C[C@]12C[C@H](O)[C@H]3[C@@H](CCC4=CC(=O)CC[C@@]43C)[C@@H]1CC[C@@H]2C(=O)CO
- AC50 [5]: 39 µM (active)
- outcome (Adra2b (gene 24174)): inactive

Compound: CN(C)C(=O)Nc1ccc(Cl)c(Cl)c1
- AC50 [6]: 9.69 µM (active)

Compound: S=C(S)NCCNC(=S)S.[Mn+2].[S-]C([S-])=NCCN=C([S-])[S-].[Zn+2]
- outcome [7]: inactive
- outcome [8]: inactive
- outcome [9]: inactive
- AC50 [2]: 154 nM (active) and 3.46 µM (active) and 9.37 µM (active)
- outcome [2]: inactive
- AC50 [10]: 9.72 µM (active) and 9.3 µM (active) and 26.6 µM (active)
- AC50 [3]: 31.1 µM (active)
- outcome [3]: inactive
- AC50 [11]: 12.5 µM (active) and 15.4 µM (active)
- outcome [11]: inactive

Compound: COC(=O)c1c(Cl)nn(C)c1S(=O)(=O)NC(=O)Nc1nc(OC)cc(OC)n1
- outcome [9]: inactive

Compound: COC(=O)c1ccccc1S(=O)(=O)NC(=O)Nc1nc(OC(F)F)cc(OC(F)F)n1
- outcome [12]: inactive

Compound: O=C(c1ccc(O)cc1O)c1ccc(O)cc1O
- AC50 [13]: 17.4 µM (active)
- outcome [14]: inactive

Compound: C#C[C@]1(O)CC[C@H]2[C@@H]3CCC4=CC(=O)CC[C@@H]4[C@H]3CC[C@@]21CC
- outcome [4]: inactive

Compound: S=C([S-])NCCNC(=S)[S-].[Mn+2]
- outcome [7]: inactive
- outcome [9]: inactive
- AC50 [2]: 3.16 µM (active)
- AC50 [10]: 30.5 µM (active)
- AC50 [3]: 25 µM (active)
- outcome [11]: inactive

Compound: CC(C)(c1ccc(O)cc1)c1ccc(O)cc1
- AC50 [6]: 10.3 µM (active) and 5.04 µM (active)
- outcome [6]: inactive
- AC50 [13]: 18.6 µM (active) and 19 µM (active)
- AC50 [2]: 15.3 µM (active) [middle of 4 runs]
- outcome [2]: inactive
- AC50 [15]: 31.2 µM (active) and 19.2 µM (active) and 16.3 µM (active)
- AC50 [3]: 10.4 µM (active) and 24.2 µM (active) and 15.1 µM (active)
- outcome [11]: inactive
- outcome (Adra2b (gene 24174)): inactive

Compound: CC(C)CCCCCCc1ccc(O)cc1
- AC50 [2]: 15.8 µM (active)

Compound: CCC(O)=C1C(=O)CC(C(=O)O)CC1=O (stereo not drawn)
- outcome [9]: inactive

Compound: CCCOC(=O)c1ccc(C(=O)OCCC)nc1
- outcome [10]: inactive

Compound: CCC(C)OC(=O)N1CCCCC1CCO (stereo not drawn)
- outcome [2]: inactive

Compound: C[C@]12CC[C@@H]3c4ccc(O)cc4C[C@@H](CCCCCCCCCS(=O)CCCC(F)(F)C(F)(F)F)[C@H]3[C@@H]1CC[C@@H]2O (stereo partly drawn)
- outcome [4]: inactive

Compound: CCCCCOC(=O)COc1cc(N2C(=O)C3=C(CCCC3)C2=O)c(F)cc1Cl
- outcome [2]: inactive

Compound: COC(=O)c1ccc(CNS(C)(=O)=O)cc1S(=O)(=O)NC(=O)Nc1nc(OC)cc(OC)n1
- outcome [1]: inactive

Compound: CCCCOCCOCCOCc1cc2c(cc1CCC)OCO2
- outcome [14]: inactive

Compound: COC(=O)c1cccc(C)c1S(=O)(=O)NC(=O)Nc1nc(OCC(F)(F)F)nc(N(C)C)n1
- AC50 [7]: 1.32 µM (active)

Compound: CCOC(=O)[C@H](C)Oc1ccc(Oc2nc3ccc(Cl)cc3o2)cc1
- outcome [16]: inactive

Compound: C=CCOC(Cn1ccnc1)c1ccc(Cl)cc1Cl (stereo not drawn)
- AC50 [2]: 11.2 µM (active)
- AC50 [3]: 5.39 µM (active)
- AC50 [17]: 17.3 µM (active)
- AC50 (Adra2b (gene 24174)): 6.96 µM (active)
- AC50 [4]: 37.8 µM (active)

Compound: CCCOC(=O)NCCCN(C)C
- AC50 [18]: 18.1 µM (active)

Compound: COC(=O)CSc1cc(N=c2sc(=O)n3n2CCCC3)c(F)cc1Cl
- outcome [8]: inactive
- outcome [1]: inactive

Compound: O=C(O)c1ccccc1
- outcome [19]: inactive
- outcome [7]: inactive

Compound: CC(C)(C)[C@@H](O)[C@@H](Cc1ccc(Cl)cc1)n1cncn1
- outcome [9]: inactive

Source: PubChem BioAssay (EPA / NIEHS)
